In paper PMC9911399, “Two distinct binding modes provide the RNA-binding protein RbFox with extraordinary sequence specificity”:
Numbering of substitutions follows the chain as printed; changes in the protein carry UniProt numbers. Over roughly 16,000 sequences, “ka relative to ugcaugu” has its median near 0.096; the highest 2% begin near 0.35. For the sample, the highest values were picked, then their nearest neighbours and some sequences at random.

B1: AGUUUUA (DNA:RNA)
RNA: GGGAGACCGGAAUUCAGAUUGUCCAGUUUUAUUAAAUCCCGUCGUAGCCACCA
DNA 1: CAATCTGAATTCCGGTCTCCC
DNA 2: TGGTGGCTACGACGGGATT
B2: UCGAAGU (DNA:RNA)
RNA: GGGAGACCGGAAUUCAGAUUGUCCUCGAAGUUUAAAUCCCGUCGUAGCCACCA
DNA 1: CAATCTGAATTCCGGTCTCCC
DNA 2: TGGTGGCTACGACGGGATT
B3: GUCCUUU (DNA:RNA)
RNA: B1 RNA with A25G, G26U, U27C, U28C, A31U
DNA 1: CAATCTGAATTCCGGTCTCCC
DNA 2: TGGTGGCTACGACGGGATT
B4: CGACCAC (DNA:RNA)
RNA: B1 RNA with A25C, U27A, U28C, U29C, U30A, A31C
DNA 1: CAATCTGAATTCCGGTCTCCC
DNA 2: TGGTGGCTACGACGGGATT
B5: AACACUU (DNA:RNA)
RNA: B1 RNA with G26A, U27C, U28A, U29C, A31U
DNA 1: CAATCTGAATTCCGGTCTCCC
DNA 2: TGGTGGCTACGACGGGATT
B6: ACAACGA (DNA:RNA)
RNA: B2 RNA with U25A, G27A, A29C, U31A
DNA 1: CAATCTGAATTCCGGTCTCCC
DNA 2: TGGTGGCTACGACGGGATT
B7: GGAGGAU (DNA:RNA)
RNA: B1 RNA with A25G, U27A, U28G, U29G, U30A, A31U
DNA 1: CAATCTGAATTCCGGTCTCCC
DNA 2: TGGTGGCTACGACGGGATT
B8: AAUCGAA (DNA:RNA)
RNA: B1 RNA with G26A, U28C, U29G, U30A
DNA 1: CAATCTGAATTCCGGTCTCCC
DNA 2: TGGTGGCTACGACGGGATT
B9: GCCAGCC (DNA:RNA)
RNA: B2 RNA with U25G, G27C, A29G, G30C, U31C
DNA 1: CAATCTGAATTCCGGTCTCCC
DNA 2: TGGTGGCTACGACGGGATT
B10: ACCAGCC (DNA:RNA)
RNA: B2 RNA with U25A, G27C, A29G, G30C, U31C
DNA 1: CAATCTGAATTCCGGTCTCCC
DNA 2: TGGTGGCTACGACGGGATT
B11: CGCCUUG (DNA:RNA)
RNA: B1 RNA with A25C, U27C, U28C, A31G
DNA 1: CAATCTGAATTCCGGTCTCCC
DNA 2: TGGTGGCTACGACGGGATT
B12: GCCCGCC (DNA:RNA)
RNA: B2 RNA with U25G, G27C, A28C, A29G, G30C, U31C
DNA 1: CAATCTGAATTCCGGTCTCCC
DNA 2: TGGTGGCTACGACGGGATT
B13: CGCCGCC (DNA:RNA)
RNA: B1 RNA with A25C, U27C, U28C, U29G, U30C, A31C
DNA 1: CAATCTGAATTCCGGTCTCCC
DNA 2: TGGTGGCTACGACGGGATT
B14: GCCUUGG (DNA:RNA)
RNA: B1 RNA with A25G, G26C, U27C, U30G, A31G
DNA 1: CAATCTGAATTCCGGTCTCCC
DNA 2: TGGTGGCTACGACGGGATT
B15: AGCCUUG (DNA:RNA)
RNA: B1 RNA with U27C, U28C, A31G
DNA 1: CAATCTGAATTCCGGTCTCCC
DNA 2: TGGTGGCTACGACGGGATT
B16: GUCCGCC (DNA:RNA)
RNA: GGGAGACCGGAAUUCAGAUUGUCCGUCCGCCUUAAAUCCCGUCGUAGCCACCA
DNA 1: CAATCTGAATTCCGGTCTCCC
DNA 2: TGGTGGCTACGACGGGATT
B17: AGCAGCC (DNA:RNA)
RNA: B16 RNA with G25A, U26G, C28A
DNA 1: CAATCTGAATTCCGGTCTCCC
DNA 2: TGGTGGCTACGACGGGATT
B18: GCUCUGU (DNA:RNA)
RNA: B2 RNA with U25G, G27U, A28C, A29U
DNA 1: CAATCTGAATTCCGGTCTCCC
DNA 2: TGGTGGCTACGACGGGATT
B19: ACCACUU (DNA:RNA)
RNA: B2 RNA with U25A, G27C, A29C, G30U
DNA 1: CAATCTGAATTCCGGTCTCCC
DNA 2: TGGTGGCTACGACGGGATT
B20: GCUCAUC (DNA:RNA)
RNA: B16 RNA with U26C, C27U, G29A, C30U
DNA 1: CAATCTGAATTCCGGTCTCCC
DNA 2: TGGTGGCTACGACGGGATT
B21: UUAAUGA (DNA:RNA)
RNA: B2 RNA with C26U, G27A, A29U, U31A
DNA 1: CAATCTGAATTCCGGTCTCCC
DNA 2: TGGTGGCTACGACGGGATT
B22: CUGGUAA (DNA:RNA)
RNA: B1 RNA with A25C, G26U, U27G, U28G, U30A
DNA 1: CAATCTGAATTCCGGTCTCCC
DNA 2: TGGTGGCTACGACGGGATT
B23: AAGAUCU (DNA:RNA)
RNA: B2 RNA with U25A, C26A, A29U, G30C
DNA 1: CAATCTGAATTCCGGTCTCCC
DNA 2: TGGTGGCTACGACGGGATT
B24: AAAUCAC (DNA:RNA)
RNA: B1 RNA with G26A, U27A, U29C, U30A, A31C
DNA 1: CAATCTGAATTCCGGTCTCCC
DNA 2: TGGTGGCTACGACGGGATT
B25: GCGUUUG (DNA:RNA)
RNA: B1 RNA with A25G, G26C, U27G, A31G
DNA 1: CAATCTGAATTCCGGTCTCCC
DNA 2: TGGTGGCTACGACGGGATT
B26: UUAUGCG (DNA:RNA)
RNA: B16 RNA with G25U, C27A, C28U, C31G
DNA 1: CAATCTGAATTCCGGTCTCCC
DNA 2: TGGTGGCTACGACGGGATT
B27: GUAUGCC (DNA:RNA)
RNA: B16 RNA with C27A, C28U
DNA 1: CAATCTGAATTCCGGTCTCCC
DNA 2: TGGTGGCTACGACGGGATT
B28: GUAUGCG (DNA:RNA)
RNA: B16 RNA with C27A, C28U, C31G
DNA 1: CAATCTGAATTCCGGTCTCCC
DNA 2: TGGTGGCTACGACGGGATT
B29: GUAUGUC (DNA:RNA)
RNA: B16 RNA with C27A, C28U, C30U
DNA 1: CAATCTGAATTCCGGTCTCCC
DNA 2: TGGTGGCTACGACGGGATT
B30: GCGUCCG (DNA:RNA)
RNA: B16 RNA with U26C, C27G, C28U, G29C, C31G
DNA 1: CAATCTGAATTCCGGTCTCCC
DNA 2: TGGTGGCTACGACGGGATT
B31: GCGUCGU (DNA:RNA)
RNA: B2 RNA with U25G, A28U, A29C
DNA 1: CAATCTGAATTCCGGTCTCCC
DNA 2: TGGTGGCTACGACGGGATT
B32: GCGUAUG (DNA:RNA)
RNA: B2 RNA with U25G, A28U, G30U, U31G
DNA 1: CAATCTGAATTCCGGTCTCCC
DNA 2: TGGTGGCTACGACGGGATT
B33: CGCGUCG (DNA:RNA)
RNA: B1 RNA with A25C, U27C, U28G, U30C, A31G
DNA 1: CAATCTGAATTCCGGTCTCCC
DNA 2: TGGTGGCTACGACGGGATT

target: T1, RBFOX1 RRM RbFoxmut (Fox-RRM*) (Homo sapiens, UniProt Q9NWB1 109-208, R118D;E147R;N151S;E152T); experiment: EMSA; HiTS-Eq, 1 nM pool, 10 min; buffer printed only for the single-RNA assays: 10 mM Tris pH 7.5, 150 mM NaCl, 3.4 mM EDTA, 0.001% NP-40, 30 C; conditions: tags: His6 N-terminal (pET28a); label: 5' 32P
T1 sequence: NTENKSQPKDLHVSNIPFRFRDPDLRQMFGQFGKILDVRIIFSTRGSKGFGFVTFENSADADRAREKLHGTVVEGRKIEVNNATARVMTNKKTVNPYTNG
Method in brief: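 Purified wild-type or mutant RbFox RRM at increasing concentrations was equilibrated with 1 nM of 5′-radiolabelled RNA carrying 7 randomized nucleotides for 10 min in 50 µL. Unbound RNA was separated by 8% native PAGE and sequenced. Relative association constants came from read-count changes of each RNA species compared with the control reaction, normalised to the cognate motif.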

Row | Binder | binding signal
1 | B1 | 0.101 KA relative to UGCAUGU
2 | B2 | 0.107 KA relative to UGCAUGU
3 | B3 | 0.081 KA relative to UGCAUGU
4 | B4 | 0.0643 KA relative to UGCAUGU
5 | B5 | 0.0596 KA relative to UGCAUGU
6 | B6 | 0.0863 KA relative to UGCAUGU
7 | B7 | 0.0724 KA relative to UGCAUGU
8 | B8 | 0.081 KA relative to UGCAUGU
9 | B9 | 0.075 KA relative to UGCAUGU
10 | B10 | 0.0795 KA relative to UGCAUGU
11 | B11 | 0.978 KA relative to UGCAUGU
12 | B12 | 0.0938 KA relative to UGCAUGU
13 | B13 | 0.13 KA relative to UGCAUGU
14 | B14 | 0.501 KA relative to UGCAUGU
15 | B15 | 0.576 KA relative to UGCAUGU
16 | B16 | 0.105 KA relative to UGCAUGU
17 | B17 | 0.0801 KA relative to UGCAUGU

Row | Binder | binding signal
18 | B18 | 0.102 KA relative to UGCAUGU
19 | B19 | 0.0717 KA relative to UGCAUGU
20 | B20 | 0.06 KA relative to UGCAUGU
21 | B21 | 0.0717 KA relative to UGCAUGU
22 | B22 | 0.121 KA relative to UGCAUGU
23 | B23 | 0.0643 KA relative to UGCAUGU
24 | B24 | 0.0617 KA relative to UGCAUGU
25 | B25 | 0.403 KA relative to UGCAUGU
26 | B26 | 0.13 KA relative to UGCAUGU
27 | B27 | 0.278 KA relative to UGCAUGU
28 | B28 | 0.468 KA relative to UGCAUGU
29 | B29 | 0.334 KA relative to UGCAUGU
30 | B30 | 0.135 KA relative to UGCAUGU
31 | B31 | 0.129 KA relative to UGCAUGU
32 | B32 | 0.876 KA relative to UGCAUGU
33 | B33 | 0.101 KA relative to UGCAUGU
